Measured values from PubChem BioAssay (NCI).
Compounds without any hit were thinned out: in the full panel of roughly 79,000, 15% have a hit. Cut-off read from the data, not from the text of the source: active = growth inhibition above about 70%; inactive = the rest.

Assays:
[1] = NCI Yeast Anticancer Drug Screen. Data for the rad50 strain (AID 155);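 note: 0% = growth of vehicle-only cultures of the same strain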; details: S. cerevisiae rad50 strain growth inhibition; at 50.0 µM; stronger effect = higher value
Outline: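 Relative growth inhibition (compound vs vehicle) was measured in yeast with a defined repair-gene alteration.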

[2] = NCI Yeast Anticancer Drug Screen. Data for the mec2-1 strain (AID 157); details: S. cerevisiae mec2-1 strain, at 50.0 µM, stronger effect = higher value
Outline: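 Mutant yeast (mec2-1) grown with compound; growth inhibition relative to vehicle control reported.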

[3] = NCI Yeast Anticancer Drug Screen. Data for the sgs1 mgt1 strain (AID 161);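 note: 0% = growth of cultures given vehicle only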; details: S. cerevisiae sgs1 mgt1 strain, at 50.0 µM, stronger effect = higher value
Outline: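 Compounds are added to genetically altered yeast, and growth is compared with cultures given vehicle alone to give percent inhibition.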

[4] = NCI Yeast Anticancer Drug Screen. Data for the cln2 rad14 strain (AID 165);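 note: 0% = growth equal to vehicle treated cultures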; details: S. cerevisiae cln2 rad14 strain, at 50.0 µM, stronger effect = higher value
Outline: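 Readout is yeast growth inhibition versus vehicle-treated controls, using a strain with cln2 and rad14 alterations exposed to compound.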

[5] = NCI Yeast Anticancer Drug Screen. Data for the bub3 strain (AID 167); details: S. cerevisiae bub3 mutant strain, at 50.0 µM, stronger effect = higher value
Outline: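 Screening used yeast with an engineered genetic alteration affecting cell cycle control. Compound-exposed cultures were compared with vehicle cultures, and reduced growth was taken as inhibition.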

[6] = NCI Yeast Anticancer Drug Screen. Data for the mlh1 rad18 strain (AID 175); details: S. cerevisiae mlh1 rad18 strain growth inhibition; at 50.0 µM; stronger effect = higher value
Outline: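 Genetically defined yeast (DNA repair-deficient) exposed to compounds; growth inhibition determined relative to vehicle.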

Measured: growth inhibition

NC(=O)NC12CC3CC(CC(C3)C1)C2
inactive: [1] 13.3% | [2] -5.8% | [3] 13.1% | [4] -0.75% | [5] 4.9% | [6] 2.75%

O=c1c2ccccc2nc2sc3nc4ccccc4c(=O)n3n12
inactive: [1] 4% | [2] -10.8% | [3] -8.85% | [4] -56% | [5] -4.2% | [6] -11.8%

O=C(Nc1ccccc1)Nc1cc(C(F)(F)F)ccc1Cl
inactive: [1] 36% | [2] 18.6% | [3] 4.15% | [4] -10.2% | [5] 2.95% | [6] -17.1%

O=C(c1ccccc1)c1nc2ccc(Cl)cc2cc1C(Br)Br
inactive: [1] 17.9% | [2] -2.75% | [3] 25.1% | [4] 15.1% | [5] 28.8% | [6] 17.9%

COC(=O)c1c(C)c(C)cc(C)c1C
inactive: [1] -0.9% | [2] -13.2% | [3] -4.1% | [4] 11.7% | [5] -7.1% | [6] -9.5%

O=C(O)c1c(Br)c(Br)c(Br)c(Br)c1C(=O)Nc1ccccc1C(F)(F)F
inactive: [1] -8.55% | [2] -11.4% | [3] -2.65% | [4] -2.75% | [5] 8.05% | [6] -12.2%

CNC(=O)OCc1nc(SSC(C)(C)C)n(C)c1COC(=O)NC
inactive: [1] 2.65% | [2] -1.5% | [3] 20.3% | [4] 1.9% | [5] 16.2% | [6] -9.4%

CCOC(=O)/C(=C/c1cc(OC)ccc1OC)P(=O)(OCC)OCC
inactive: [1] 6.05% | [2] -12.9% | [3] -17.6% | [4] -25.1% | [5] 4.65% | [6] -0.9%

COc1cc(S(N)(=O)=O)c(OC)cc1N
inactive: [1] 21.1% | [2] -28.2% | [3] -11.4% | [4] 8.8% | [5] -5.6% | [6] -10.1%

COc1ccc2nc3c(=O)[nH]c(=O)nc-3n(CC(O)C(O)C(O)CO)c2c1 (stereo not given)
inactive: [1] 24.9% | [2] 6.9% | [3] 16.1% | [4] 25.3% | [5] 10.9% | [6] 34.2%

C=CC(=O)NC1CCCCC1
inactive: [1] -8.9% | [2] -10.9% | [3] -19.8% | [4] -8.9% | [5] -6.8% | [6] -22.4%

CC12CCc3ccccc3C1=NNC(=O)C2 (stereo not given)
inactive: [1] -3.2% | [2] -7.55% | [3] 19.6% | [4] -6.45% | [5] -5.85% | [6] -6.15%

Cc1cc(Cl)nc(/N=C(\N)Nc2ccc(Cl)c(Cl)c2)n1
inactive: [1] -1.95% | [2] 5.45% | [3] -1.05% | [4] -11.7% | [5] 6.1% | [6] 7.6%

CCOC(=O)C(CC1OCCO1)C1=NC(C)(C)CC(C)O1 (stereo not given)
inactive: [1] -18.4% | [2] 1.2% | [3] -11.4% | [4] -0.05% | [5] -7% | [6] 3.85%

O=c1c2ccccc2c(=O)n2n1C1C=CC2C1
inactive: [1] -5% | [2] -7.15% | [3] 1.55% | [4] -6.4% | [5] 4.5% | [6] -4.55%

CCC(CC)C(=O)OCCOc1ccccc1
inactive: [1] 0.9% | [2] -0.25% | [3] 3.95% | [4] -20.2% | [5] 19.4% | [6] -1.8%

O=CC12c3ccccc3C(c3ccccc31)C1C(=O)NC(=O)C12 (stereo not given)
inactive: [1] 1.65% | [2] -1.05% | [3] 7.6% | [4] 31.1% | [5] -18.3% | [6] 6.65%

O=C1OCC(O)C(O)C(O)C(O)C1O (stereo not given)
inactive: [1] 36.1% | [2] 27.3% | [3] 26.2% | [4] 21.1% | [5] 38.4% | [6] 39.7%

N#Cc1c(-c2ccco2)c2c(n(C3OC(CO)C(O)C(O)C3O)c1=S)CCCC2 (stereo not given)
inactive: [1] -12.3% | [2] 6.9% | [3] 15.7% | [4] -7.75% | [5] 5% | [6] 14.8%

O=[N+]([O-])c1ccc(Cl)cc1N/N=C/c1cccs1
inactive: [1] -46.1% | [2] -40.2% | [3] -40.8% | [4] -9.5% | [5] -30.8% | [6] -31.8%

CCC(C(C)O)[N+](=O)[O-] (stereo not given)
inactive: [1] 32.8% | [2] -1.1% | [3] 10% | [4] 4.15% | [5] 7.25% | [6] 7.75%

COc1ccccc1NC(=O)C(CC(C(=O)Nc1ccccc1OC)/C(C)=N/Nc1ccc([N+](=O)[O-])cc1[N+](=O)[O-])/C(C)=N/Nc1ccc([N+](=O)[O-])cc1[N+](=O)[O-] (stereo not given)
inactive: [1] 14.8% | [2] 4.95% | [3] 19.6% | [4] 10.6% | [5] 17.8% | [6] 32.4%

CCC1Cc2ccccc2OC1=O (stereo not given)
inactive: [1] 10.9% | [2] -3.6% | [3] -1.95% | [4] -7.7% | [5] 7.9% | [6] 1.55%

O=S(=O)(CCN1CCCCC1)c1ccc(F)cc1
inactive: [1] 21.4% | [2] -12.5% | [3] 3.05% | [4] -10.8% | [5] 2.4% | [6] 9.95%

CCc1c(C)c2n(c1C)C(=O)C=C2N(CC)CC
inactive: [1] -11.2% | [2] -18.1% | [3] -38.1% | [4] -6.45% | [5] -2% | [6] -20.6%

C/C=C/C[P+](Cc1ccccc1)(c1ccccc1)c1ccccc1
inactive: [1] 59.6% | [2] 14.9% | [3] 26.2% | [4] -32.1% | [5] 24.6% | [6] 14.3%

Cc1cc(S(=O)(=O)O)ccc1Cl
inactive: [1] -27.3% | [2] -8.2% | [3] -19.3% | [4] -38.9% | [5] -0.25% | [6] -31.8%

Cn1c(=O)c2[nH]c(CSc3ccccc3)nc2n(C)c1=O
inactive: [1] 9% | [2] -5.15% | [3] 6.2% | [4] -2.1% | [5] 21.8% | [6] -14.8%

O=C1CCCCC1C(Nc1ccccc1)c1ccccc1 (stereo not given)
inactive: [1] 2.95% | [2] -6% | [3] -10.7% | [4] 15.8% | [5] -2.6% | [6] 17.1%

CC(=O)n1oc2c(Br)cc(Br)cc2c1=O
inactive: [1] -0.75% | [2] 2.85% | [3] 3.7% | [4] -2.55% | [5] -1.05% | [6] 15.1%

Nc1ccc(S(=O)(=O)NCCS(=O)(=O)O)cc1
inactive: [1] 3.45% | [2] 4.25% | [3] -36.8% | [4] -29.3% | [5] -16.2% | [6] -3.75%

Cc1cc(OCCCC(=O)O)ccc1Cl
inactive: [1] 51.8% | [2] 30.7% | [3] 54.1% | [4] 34.9% | [5] 49.1% | [6] 52.1%

C=Cc1c2[n-]c(c1C)/C=c1\[n-]/c(c(C)c1C=C)=C\c1[n-]c(c(CCC(=O)O)c1C)/C=c1\[n-]/c(c(C)c1CCC(=O)O)=C\2.[Co]
inactive: [1] 14.8% | [2] 54.9% | [3] 53.6% | [4] -2.05% | [5] 19.2% | [6] 59.9%

NNc1cccc(Cl)n1
inactive: [1] 6.65% | [2] -4.7% | [3] -5.5% | [4] 17.6% | [5] -9.8% | [6] 8.05%

CCC(CC(N)=O)C(C#N)(C#N)C(N)=O (stereo not given)
inactive: [1] 12.9% | [2] 5.05% | [3] -4.05% | [4] -2.85% | [5] 7.1% | [6] 3.95%

C/C(=N/O)c1ccc(O)cc1O
inactive: [1] -16.7% | [2] -1.2% | [3] 3.65% | [4] -8.6% | [5] 5.15% | [6] 13.8%

COC(=O)C1=C(\O)C[C@@]2(C)CC[C@@H](C(=O)OC)C2C/C=C\1C(=O)OC (stereo not given in full)
inactive: [1] -4.75% | [2] -6.25% | [3] 0.05% | [4] 11.1% | [5] -8.6% | [6] 34.8%

O=C1CN(/N=C/c2ccc(-c3cccc(C(F)(F)F)c3)o2)C(=O)N1
inactive: [1] 36.4% | [2] 18.4% | [3] 19.8% | [4] -19.3% | [5] 16.2% | [6] 21.1%

C=CCCCCCCCCC(=O)NCc1nc2ccccc2[nH]1
inactive: [1] 20.6% | [2] 21.6% | [3] 25.9% | [4] 1.15% | [5] 5.9% | [6] 69.1%

CC1=NN(c2ccccc2)C(=O)/C1=C\c1ccccc1
inactive: [1] 15.6% | [2] 16.9% | [3] 24.7% | [4] 10.1% | [5] 33.5% | [6] 21.6%
